Assay outcomes deposited in PubChem BioAssay by The Scripps Research Institute Molecular Screening Center.
This is a sample that favours compounds with a hit; in the whole collection about 3.5% have one here.
MITF inh: inhibitors of human MITF; O75030; AlphaScreen MITF homodimerization, bead proximity signal; inhibition, % at 2.6 µM; hit rate 0.91% among 650,000; in the data active = inhibition above about 50%;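 note: 0% = vehicle wells with protein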
FBW7 act: human FBW7 E3 ligase activation, primary screen; AlphaScreen FBW7–phospho-cyclin E peptide binding, activator screen; hit rate 0.13% among 650,000; AID 1259310; Q969H0; normalized activity (activation), % at 26.1 µM; in the data active = normalized activity above about 1.9%;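 note: purified mutant Fbw7 with reduced substrate affinity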
GPR151 activ: activators of human GPR151; PathHunter beta-arrestin GPR151 cells, luminescence; activation, % at 11.2 µM; hit rate 1% among 650,000; AID 1508602; in the data active = activation above about 4.9%;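 note: 0% = median of compound wells and 100% = cells with positive control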
Target sequence (Q8TDV0 whole entry, looked up): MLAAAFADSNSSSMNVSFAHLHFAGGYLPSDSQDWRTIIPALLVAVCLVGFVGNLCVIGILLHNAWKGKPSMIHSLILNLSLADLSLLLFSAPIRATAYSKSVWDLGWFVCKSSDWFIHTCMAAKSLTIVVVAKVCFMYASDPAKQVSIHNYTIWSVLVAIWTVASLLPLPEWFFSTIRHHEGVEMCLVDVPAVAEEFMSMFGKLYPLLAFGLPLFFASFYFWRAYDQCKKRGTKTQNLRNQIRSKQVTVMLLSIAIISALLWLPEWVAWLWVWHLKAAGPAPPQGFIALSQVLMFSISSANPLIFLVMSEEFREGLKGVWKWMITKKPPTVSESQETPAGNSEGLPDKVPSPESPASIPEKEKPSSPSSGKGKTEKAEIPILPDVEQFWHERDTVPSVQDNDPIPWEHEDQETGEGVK
TEAD-YAP inh: TEAD-YAP interaction inhibition; hit rate 1.4% among 640,000; inhibition, % at 9.12 µM; AID 1259422; HEK-TIYL cells, TEAD-Gal4/YAP UAS-luciferase luminescence; in the data active = inhibition above about 32%;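 note: 0% = median of test compound wells and 100% = reference inhibitor wells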
MITF inh conf: human MITF inhibition, confirmation. AlphaScreen MITF homodimerization, biotin/His-MITF beads. shares compounds with MITF inh. hit rate 16% among 4,700. inhibition, % at 2.6 µM;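 active = inhibition above a cutoff derived from the DMSO control wells, cut at about 28% in these data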;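 note: 0% = MITF dimer wells with DMSO only; inhibitors lower the bead chemiluminescence by keeping MITF from dimerizing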
AlphaScreen DR: optically interferes with AlphaScreen signal in dose response; shares compounds with MITF inh; AlphaScreen optical interference counterscreen, cell-free; IC50, µM; hit rate 6% among 480; AID 1259373; call rule not given here
AlphaScreen intf2: counter-screen: compounds optically interfering with AlphaScreen; shares compounds with MITF inh; LysRS AlphaScreen counterscreen, signal interference, triplicate; inhibition, % at 2.6 µM; hit rate 7.6% among 4,700; AID 1259376;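 active = inhibition above a cutoff derived from the DMSO control wells, cut at about 30% in these data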
GPR151 confirm: confirmation of human GPR151 activators. shares compounds with GPR151 activ. GPR151 PathHunter beta-arrestin cells, luminescence, 90 min; % of EA-reagent control over plate median. activation, % at 11.2 µM. 6,700 tested, under 10 active. AID 1508609;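 active = mean percent activation across replicates above the confirmation screen cutoff of 4.91%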
GPR119 ag: activates human GPR119 in a GPR151 counter-screen. shares compounds with GPR151 activ. activation, % at 11.2 µM. GPR119 PathHunter beta-arrestin cells, luminescence, 90 min; 0 = compound-well median, 100 = enzyme-acceptor control. hit rate 0.3% among 6,700;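 active = mean percent activation in the counterscreen above 29.09%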;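 note: counterscreen on off-target GPR119 to flag nonselective hits from the GPR151 activator screen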
The depositor's hits bear a star; . = not tested or not shown; ! = not active in a repeat.

SMILES	MITF inh	FBW7 act	GPR151 activ	TEAD-YAP inh	GPR151 confirm	GPR119 ag	others
Cc1nc(C)n(-c2ccc(Nc3cc(-c4cn[nH]c4)ccn3)cc2)n1 (tested in a mixture with another compound)	9	0	0	-1	.	.
Cc1cc(-n2c(/C=C/c3ccccc3F)nc3ccccc3c2=O)ccc1Br	-5	0	0	3	.	.
CCCCOC(=O)C1=C(N)OC(C)=C(C(=O)OCCOC)C12C(=O)Nc1ccccc12 (configuration not stated)	1	0	5.3*	7	0	2
Cc1ccccc1N1CCN(Cc2ccc([N+](=O)[O-])cc2)CC1	0	0	0	-3	.	.
Cc1c(N=Nc2c(O)[nH]c(=S)[nH]c2=O)c(=O)n(-c2ccccc2)n1C	92*	0	15*	-9	1	4	MITF inh conf=36*;AlphaScreen intf2=100*
CCCCCCCCCCCCCCCC[n+]1ccccc1	-7	0	5.0*	60*	2	13
CN(C)[C@@H]1C(=O)C(C(N)=O)=C(O)[C@@]2(O)C(=O)C3=C(O)c4c(O)cccc4[C@@](C)(O)[C@H]3[C@H](O)[C@@H]12	64*	0	7.4*!	-2	0	0	MITF inh conf=62*;AlphaScreen DR=4.4*!;AlphaScreen intf2=31*!
COc1ccc(C(=O)C2CCCN(C)C2)c(OC)c1 (configuration not stated)	35	0	5.0*	3	0	-10
CC12C=CC(=O)C=C1CCC1C2CCC2(C)C(=O)CCC12 (configuration not stated)	7	0	5.1*	-16	0	-6
CSc1ccc(CN2CCN(Cc3ccc(F)cc3)CC2)cc1	78*	0	5.2*	10	0	-5	MITF inh conf=3;AlphaScreen intf2=0
COc1ccccc1C1NCCc2[nH]cnc21 (configuration not stated)	9	0	-1	2	.	.
COc1ccccc1N1CCN(Cc2ccc([N+](=O)[O-])cc2)CC1	37	0	5.5*	8	-1	8
COc1cc(C(=O)ON=C2CC3CCC(C2)N3C)cc(OC)c1OC	-1	0	1	6	.	.
CNC(=O)O/N=C(/c1nonc1N)N1CCOCC1	-12	0	2	-7	.	.
CCCCCOc1ccc(/C=C/C(=O)Nc2ccc(Cl)cc2C(=O)c2ccccc2)cc1OC	7	0	0	5	.	.
CC(Cc1cccnc1)NCc1c(C(=O)N2CCCCCCC2)nc2ccc(Cl)cn12 (configuration not stated)	-5	0	5.0*	-10	0	-2
N#Cc1ccc(NC(=O)CN2c3cccc4cccc(c34)S2(=O)=O)cc1Cl	19	1	5.2*	17	1	-3
Cn1ccnc1P(c1ccccc1)C(C)(C)C (configuration not stated)	1	0	-1	3	.	.
Cc1cccn2c(CNC(C)Cc3cccnc3)c(C(=O)N3CCCCC3)nc12 (configuration not stated)	1	0	-1	0	.	.
CC(=O)NC1(c2ccccc2)CC(C)N(C)CC1C (configuration not stated)	-27	0	5.0*	7	0	7
O=C(O)c1ccccc1C(=O)N1CCC2(CC1)OCc1cc(F)ccc1O2	8	0	1	3	.	.
O=C(c1ccc2c(c1)ncn2C1CCCCCC1)N1CCC2(CC1)OCCO2	-1	0	0	-11	.	.
CC(=O)c1ccc(OCC(=O)N2CCCC(N(C)CCc3ccccc3)C2)cc1 (configuration not stated)	19	0	5.0*	-2	1	5
O=S(=O)(c1cccs1)N1CCc2nc3ncccc3cc2C1	2	0	0	-1	.	.
